Assay outcomes: PubChem BioAssay, several laboratories
INS promoter inh: TRM-6 insulin promoter activity inhibition. hit rate 0.9% among 130,000. inhibition, % at 2 µM. AID 1273. TRM-6 cells (human fetal islet line), insulin promoter-eGFP reporter, imaging; reporter expression induced with tamoxifen;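 active means inhibition above the mean plus 3 SD, with well images judged a real hit on visual review, cut at about 60% in these data, passing the limit was not always enough; inconclusive means inhibition over the cutoff but images rejected on review; inactive means inhibition not above the cutoff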
WT yeast gro inh: growth inhibition of WT yeast, mitochondrial fusion screen | mitochondrial fusion phenotypic screen, WT strain | inhibition, % at 10 µM | hit rate 2.1% among 190,000; in the data active means inhibition above about 58%; tested in S. cerevisiae
L major viab: inhibitors of Leishmania major promastigote growth | Leishmania major promastigotes, resazurin fluorescence viability | inhibition, % at 10 µM | hit rate 9% among 200,000; in the data active means inhibition above about 50%;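 further: promastigotes grown with compound for 44 hours at 28 °C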
Insulin prom up: MIN6 insulin promoter up-regulation; z-score at 5 µM; hit rate 0.3% among 190,000; MIN6 insulin promoter-GFP reporter, high-content imaging; active compounds read high;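 active means z-score above 3 at 5 µM with at least 500 cells counted in the well; inconclusive means wells under 500 cells, flagged as cytotoxic or low count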
Autophagy HCS: alters autophagy in cells; hit rate 0.98% among 190,000; MEF GFP-LC3 puncta imaging; test concentration mostly 10 µM; AID 463193; calls only at 10 µM (by protocol);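 active means percentage of spot-positive cells more than 3 SD above its plate mean, without a fluorescence outlier flag or 80% toxicity; inconclusive means no clear call, values can overlap the other calls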;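 further: spot-positive cell cutoff set from DMSO-treated cells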
Active calls of the source: *; i = inactive; ? = inconclusive; · = not tested or not shown; + = active, no number. Most compounds without a hit are left out; they make up all but 11% or so of the library.

SMILES | INS promoter inh | WT yeast gro inh | L major viab | Insulin prom up | Autophagy HCS
CCC1CCCCN1Cc1nc2c(c(=O)n(C)c(=O)n2C)n1CCC(C)C (configuration not stated) | · | · | 35 | -0.79 | i
Cn1c(C(O)c2ccc3c(c2)OCO3)nc2ccccc21 (configuration not stated) | 77* | -4 | 14 | -0.08 | i
COc1cc(SC)ccc1C(=O)NCCOc1ccc(F)cc1 | -8 | 16 | 58* | -0.89 | i
Cc1ccc(/C(N)=N/OC(=O)N2c3ccccc3Sc3ccccc32)cc1 | -4 | · | 100* | · | i
C/C(=N\NC(=O)c1nn(C)c(C)c1Br)c1cccc(NC(=O)c2ccoc2C)c1 | -8 | 17 | -1 | -0.31 | i
O=C1COc2ccc(C(=O)CSc3nnc(Cc4cccs4)n3-c3ccccc3)cc2N1 | 71* | 6 | 10 | -0.17 | i
COc1ccc2nc(NC(=O)CSc3nc(C)cc(C)n3)sc2c1 | 59 | 10 | 51* | -0.93 | i
O=C(N1CCCC1)C12CC3CCC(CC(C3)C1)C2 | · | 1 | -3 | -0.15 | i
c1ccc(CNc2nc(-c3cccs3)nc3ccccc23)nc1 | 92* | -4 | 78* | 0.56 | i
COc1cccc(CN2CCNC(=O)C2CC(=O)N(Cc2cnn(C)c2)C(C)C)c1 (configuration not stated) | · | 10 | -8 | -0.06 | i
CCc1ccc2nc3nc(C)cc(C)c3c(N)c2c1 | -26 | 1 | 101* | -0.86 | i
Cc1nc2ccc(NC(=O)c3cccc(S(=O)(=O)N(C)c4ccccc4)c3)cc2s1 | -19 | 24 | 99* | 0.31 | i
COc1ccc(CNC(=O)C(c2ccc(C)cc2)N(Cc2cccs2)C(=O)c2ccc3c(c2)OCCO3)cc1 (configuration not stated) | -4 | 55 | 99* | -0.29 | i
CCCCCCc1cc2cc(C(=O)NC)c(=N)oc2cc1O | -45 | 23 | 58* | 1 | i
COc1ccc(-n2c(=O)c(NC(=O)c3ccccc3)c3n(c2=S)CCCCC3)cc1 | -30 | -8 | -3 | -1.1 | +
Cc1ccc2nc(-c3ccccc3Cl)cc(C(=O)Nc3cc(C)on3)c2c1 | -60 | 8 | 55* | 0.34 | i
COc1ccc(-n2c(C)cc(-c3csc(NC(=O)c4ccc(S(=O)(=O)N(C)C)cc4)n3)c2C)cc1 | 14 | -12 | 63* | · | i
CCC(C)NCCCCOc1cc(C)cc(C(C)C)c1 (configuration not stated) | -14 | 13 | 91* | 0.01 | i
COc1ccccc1[C@@H]1C(c2ccc(F)cc2)=NN(c2ccccc2)[C@H]1C(=O)N1CCOC1=O | 27 | 38 | 1 | -0.03 | +
CCCCCCC(=O)Nc1nc(C)c(-c2csc(Nc3cc(OC)ccc3OC)n2)s1 | -18 | 11 | 71* | -1.4 | i
OC(COc1ccc(OCC(O)CN2CCCCCC2)cc1)CN1CCCCCC1 (configuration not stated) | -94 | -10 | 30 | -0.58 | i
Nc1nc(Nc2cccc(F)c2)nc(NCc2ccco2)c1[N+](=O)[O-] | · | · | · | 0.54 | ·
CC(CNC(=O)C(C)(C)C)NC(=O)C(C)(C)C (configuration not stated) | -10 | 11 | 41 | -0.02 | i
O=C(O)c1ccccc1SC1CC(=O)N(c2ccccc2)C1=O (configuration not stated) | -3 | -2 | 51* | 0 | i
Cc1cc(N2CCN(c3ccccc3)CC2)n2cc(-c3ccccc3)nc2n1 | 50 | 29 | 10 | -0.18 | i
SMILES | INS promoter inh | WT yeast gro inh | L major viab | Insulin prom up | Autophagy HCS
COc1ccc2c(c1)CCCC21NC(=O)N(CC(=O)NC(=O)NCc2ccccc2)C1=O (configuration not stated) | · | 22 | 0 | -0.44 | i
COc1ccc(/C=C/C(=O)Nc2ccccc2C)cc1S(=O)(=O)N1CCOCC1 | · | · | · | 0.03 | ·
O=C(O)CC/C(=C\c1cc([N+](=O)[O-])ccc1Cl)c1nc2ccccc2s1 | 51 | -2 | -1 | -0.07 | i
O=[N+]([O-])c1cc(C(F)(F)F)cc([N+](=O)[O-])c1N1CCN(S(=O)(=O)c2ccccc2)CC1 | -33 | 1 | 51* | -0.01 | i
CCOc1cc(CN2CCCC(CNC(=O)c3ccc(F)cc3)C2)ccc1OC (configuration not stated) | · | · | · | -0.2 | ·
Cc1ccc(C(=O)N/C(=C\c2ccc(-c3cccc([N+](=O)[O-])c3)o2)C(=O)NC(C)(C)C)cc1 | 7 | 21 | 11 | -1.7 | i
O=C(N/N=C/c1ccccc1O)c1cc(=O)[nH]c2ccccc12 | -11 | 5 | 99* | 0.01 | i
COC(=O)c1ccc2c(c1)C(C)(C)C(/C=C/c1ccc(O)cc1)=[N+]2C | 25 | 33 | 101* | ? | i
Cc1cc(C)c(S(=O)(=O)c2ccccc2)c(Cl)n1 | 0 | -13 | -5 | -0.39 | i
O=C(CSc1nnnn1Cc1ccccc1)c1ccccc1F | 93* | 4 | -8 | -0.54 | i
CC1SC(c2ccc(F)cc2)NC1=O (configuration not stated) | · | -8 | -5 | -1.4 | i
CC(=O)Nc1cc(S(=O)(=O)C(F)(F)F)ccc1Cl | 51 | -23 | 4 | 0.54 | i
Cn1c(C(=O)N2CCN(c3nc4ccccc4s3)CC2)cc2sccc21 | -42 | 24 | -2 | -0.38 | i
Cc1ccc(NS(=O)(=O)c2cc(C(=O)N3CCc4ccccc4C3)ccc2Cl)cc1 | -38 | -4 | 31 | -0.4 | i
COc1ccc(C2CCN(CC(=O)N(C)C)CC2O)cc1 (configuration not stated) | 0 | -22 | -5 | -0.42 | i
CCOC(=O)c1c(C)c(C(=O)NCc2ccc3c(c2)OCO3)c(C)n1C | 11 | 16 | 0 | -0.41 | i
O=C(CCN1CCOCC1)c1ccccc1 | 6 | 20 | 95* | · | i
CC(C)c1nn2c(=O)cc(O)nc2s1 | -30 | -10 | 35 | 1.2 | i
O=C(NCc1ccco1)c1cccc(NS(=O)(=O)c2ccccc2F)c1 | 40 | -20 | -5 | 0.12 | i
Cc1ccccc1N=Nc1ccc(O)c2ncccc12 | -58 | 24 | 100* | 0.03 | i
O=C(c1ccc(Cn2cc(Br)cn2)cc1)N1N=C(C(F)F)CC1(O)C(F)F (configuration not stated) | -13 | 27 | -2 | -0.18 | i
COc1cc(C(C[N+](=O)[O-])c2c(-c3ccccc3)cc3ccccn23)cc(OC)c1OC (configuration not stated) | -37 | 11 | 93* | 1.1 | i
CCOc1ccc(-n2c(O)cc(=O)[nH]c2=O)cc1 | · | · | · | -0.06 | ·
C/C(O)=C\c1nc2ccccc2oc1=O | -11 | 34 | 65* | · | i
O=C1c2cccc3cccc(c23)C(=O)N1Cc1cccnc1 | · | · | · | 0.17 | ·
COc1cccc(C(=O)N2CCN(CCCc3ccccc3)CC2)c1OC | 0 | · | 93* | -0.1 | i
O=C1c2ccccc2NC(c2c(Cl)cccc2Cl)N1Cc1ccccc1 (configuration not stated) | -51 | -2 | 56* | 0.36 | i
COc1ccc(N2CCN(/C(=N\S(=O)(=O)c3ccccc3)Nc3nc(C)cc(C)n3)CC2)cc1 | 33 | 12 | -10 | 1.7 | +
CCN(CC(O)CON=C1c2ccccc2-c2ccccc21)S(=O)(=O)c1ccc(C)cc1 (configuration not stated) | · | 22 | 100* | -1.5 | i
